Rows were chosen to be rich in hits. Some 6.9% of all compounds tested hit in one or more screens of this group.
Giardia kill: kills Giardia lamblia; Giardia lamblia trophozoite viability; activity change, % at 7.66 µM, hits read low; hit rate 0.15% among 340,000; in the data active = activity change below about -80%; inconclusive = between about -30% and that limit;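 also: parasites exposed to compound for two days anaerobically before the ATP read; % is scaled to controls: 0 for no effect and ±100 for the full control effect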
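Compounds were tested on trophozoites seeded at 100 cells/well and held 48 hrs at 37 deg C anaerobically. An ATP-based luminescent kit measured the remaining live cells.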
Vif-A3F inh: blocks the Vif interaction with APOBEC3F | Potency, µM (series often up to 46.1 µM), without a hit: at the top dose activity, negative = active | HeLa A3F-eYFP + Vif (tagged APOBEC3F with the HIV-1 protein that degrades it), YFP fluorescence increase | hit rate 0.2% among 390,000 | AID 602313; also: potency is read from the fitted curve at half-maximal effect; % of control where 0% means no effect; nearly all actives have a fitted effect of over 65% in size
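Fluorescence increase (Ex 488/Em 500-530) after overnight compound treatment at 37 deg C flags inhibition of Vif-driven A3F-eYFP loss in stable HeLa A3F-eYFP/Vif cells seeded overnight beforehand.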
Vif-APOBEC3G blk: blocks the Vif interaction with human APOBEC3G; Q9HC16; HeLa A3G-eYFP + Vif (tagged APOBEC3G with the HIV-1 protein that degrades it), YFP fluorescence, overnight; Potency, µM (highest dose often 46.1 µM), without a hit: top-dose activity, negative = active, most hits filed as inhibitors; hit rate 0.076% among 410,000; AID 602310; also: potency is read from the fitted curve at half-maximal effect; % is scaled to controls: 0 for no effect and ±100 for the full control effect; nearly all actives have a fitted effect of over 60% in size
Target sequence (Q9HC16 whole entry, looked up): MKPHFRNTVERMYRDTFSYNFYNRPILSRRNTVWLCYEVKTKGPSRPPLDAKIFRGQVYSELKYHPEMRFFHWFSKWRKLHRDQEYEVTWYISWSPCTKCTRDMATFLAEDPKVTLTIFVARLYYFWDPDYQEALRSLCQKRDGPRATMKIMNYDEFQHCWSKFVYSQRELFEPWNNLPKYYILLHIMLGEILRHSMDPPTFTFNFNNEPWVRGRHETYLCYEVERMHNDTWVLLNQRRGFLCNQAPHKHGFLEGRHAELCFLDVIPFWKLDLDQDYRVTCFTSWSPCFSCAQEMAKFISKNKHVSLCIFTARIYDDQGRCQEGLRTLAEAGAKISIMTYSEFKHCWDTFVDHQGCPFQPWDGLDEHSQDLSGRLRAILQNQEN
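Read-out is eYFP fluorescence (Ex 488/Em 500-530) from Vif-expressing HeLa A3G-eYFP cells; more signal means A3G escaped Vif-mediated degradation. Cells plated overnight, compound pinned in, incubated overnight at 37 deg C.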
SW480 rereplic: induces DNA re-replication in SW480 colon adenocarcinoma cells. hit rate 1.8% among 340,000. SW480 DNA re-replication, Hoechst DNA content imaging, 48 h. Potency, µM (series often up to 46.1 µM), for inactives: top-dose re-replication activation, most hits filed as activators; also: potency is read from the fitted curve at half-maximal effect; % of control where 0% means no effect; nearly all actives have a fitted effect of over 55% in size
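Cells (250 per well) received 23 nL compound or DMSO by pin tool and were kept 48 hr at 37 C, 5% CO2. Nuclei were then stained with Hoechst for 40 min and scanned for DNA content.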
IL1B secr inh: blocks inflammasome-driven IL-1 beta release | THP-1 LPS/ATP IL-1B secretion, AlphaLISA, 16 h; stronger effect = lower value | activity change, % at 57.5 µM | hit rate 4.7% among 360,000; in the data active = activity change below about -50%; inconclusive = mostly about -30% to -49%; also: % is scaled to controls: 0 for no effect and ±100 for the full control effect
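Secreted IL-1B measured by AlphaLISA bead assay after 16 h compound exposure of THP-1 cells; compounds (final up to 57.5 uM) added 1 h before LPS (250 ng/mL) and ATP (1.25 mM) stimulation; lower signal means less secretion.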
MCF10A rerep: DNA re-replication induction in MCF 10a cells. hit rate 2.9% among 350,000. MCF 10A DNA re-replication, Hoechst nuclear intensity, 48 h. Potency, µM (series often up to 46.1 µM), inactives show at the highest dose activity, positive = re-replication, most hits filed as activators; also: potency is read from the fitted curve at half-maximal effect; % of control where 0% means no effect; nearly all actives have a fitted effect of over 50% in size
Starred values were filed as active, the others as inactive. Unless noted, calls follow the shape of the dose curve; as a rule, active = well fitted curve in the direction sought with a large enough effect; inconclusive = small, poorly fitted or top-dose-only effect, or another doubt; inactive = no such curve, though single readings can be large; an effect the other way counts as inactive or inconclusive.

How did OCCCNc1cc(-c2ccccc2)nc2cc(-c3ccc(F)cc3)nn12 do in these assays?
Giardia kill: 9; Vif-A3F inh: 9%; Vif-APOBEC3G blk: -3%; SW480 rereplic: inconclusive; IL1B secr inh: -91*; MCF10A rerep: inconclusive

Results for Cc1oc2ncn(CC(C)C)c(=O)c2c1C(=O)Nc1cc(F)ccc1F ?
Vif-A3F inh: -2%; Vif-APOBEC3G blk: -1%

Results for COc1ccc2oc(-c3ccco3)cc(=O)c2c1 ?
Giardia kill: -15; Vif-A3F inh: -3%; Vif-APOBEC3G blk: 0%; SW480 rereplic: 14%; IL1B secr inh: -62*; MCF10A rerep: 6%

What do the screens show for `Cc1ccc(CS(=O)(=O)c2ncc(Cl)c(C(=O)Nc3ccc(OC(F)F)cc3)n2)cc1`?
Giardia kill: 2; Vif-A3F inh: 10%; Vif-APOBEC3G blk: -9%; SW480 rereplic: inconclusive; IL1B secr inh: -103*; MCF10A rerep: 7.3µM*

How did O=C(Nc1nc(-c2ccccc2)cs1)C1CCCN(S(=O)(=O)c2cccc([N+](=O)[O-])c2)C1 (centres undefined) do in these assays?
Giardia kill: -2; Vif-APOBEC3G blk: 1%; SW480 rereplic: -1%; IL1B secr inh: -25; MCF10A rerep: 8%

Results for COc1ccc(OC)c(C(=O)CN2C(=O)N(c3ccc(C)cc3)S(=O)(=O)c3ccccc32)c1 ?
Vif-A3F inh: 5%; Vif-APOBEC3G blk: -2%

How did O=C(O)Cc1sc(N/N=C\c2ccccc2)nc1-c1ccccc1 do in these assays?
Giardia kill: -11; Vif-A3F inh: 10%; Vif-APOBEC3G blk: -15%; SW480 rereplic: -6%; IL1B secr inh: 3; MCF10A rerep: -1%

What do the screens show for `CC(C)CCNC(=O)c1cc(Sc2ccc(F)cc2F)nc2ccccc12`?
Vif-A3F inh: 5%; Vif-APOBEC3G blk: 3%

What do the screens show for `Cc1cccc(NC(=O)CN2C(=O)N/C(=C/c3ccc(C)o3)C2=O)c1`?
Giardia kill: -24; Vif-A3F inh: -10%; Vif-APOBEC3G blk: -2%; SW480 rereplic: -54%; IL1B secr inh: -1; MCF10A rerep: -45%

Results for COc1cc(NC(=O)CN2c3ccccc3S(=O)(=O)c3ccccc32)cc(OC)c1 ?
Vif-A3F inh: 1%; Vif-APOBEC3G blk: -6%

What do the screens show for `Oc1ccc(/C=N\Nc2nncc(-c3ccccc3)n2)cc1`?
Giardia kill: 36; Vif-A3F inh: -14%; Vif-APOBEC3G blk: 11µM*; SW480 rereplic: 17%; IL1B secr inh: inconclusive; MCF10A rerep: 10%

How did CCOc1ccc(C2C(=O)N(C3CCCCCC3)CC(=O)N2Cc2ccc(C)cc2)cc1OC (centres undefined) do in these assays?
Vif-A3F inh: -1%; Vif-APOBEC3G blk: -4%

How did CCCN1C(=O)c2ccccc2NC1c1ccc(Br)cc1 (centres undefined) do in these assays?
Giardia kill: 2; Vif-A3F inh: -1%; Vif-APOBEC3G blk: -3%; SW480 rereplic: 3%; IL1B secr inh: -51*; MCF10A rerep: 13%

How did CCOC(=S)SCC(=O)Nc1ncc(C)s1 do in these assays?
Giardia kill: 10; Vif-A3F inh: -8%; Vif-APOBEC3G blk: inconclusive; SW480 rereplic: inconclusive; IL1B secr inh: -98*; MCF10A rerep: inconclusive

What do the screens show for `O=C(NCCc1c[nH]c2ccccc12)c1ccc([N+](=O)[O-])o1`?
Vif-A3F inh: 2%; Vif-APOBEC3G blk: -23%; IL1B secr inh: -87*

How did CCN(CC)c1nc(C#N)cc(-c2ccc(OC)cc2)n1 do in these assays?
Giardia kill: inconclusive; Vif-A3F inh: -12%; Vif-APOBEC3G blk: inconclusive; SW480 rereplic: 12µM*; IL1B secr inh: -9; MCF10A rerep: 15µM*

How did O=[N+]([O-])c1ccc(Nc2nc(N/N=C/c3cccc(F)c3)nc(N3CCCC3)n2)cc1 do in these assays?
Giardia kill: 16; Vif-A3F inh: 1%; Vif-APOBEC3G blk: -11%; SW480 rereplic: -8%; IL1B secr inh: inconclusive; MCF10A rerep: inconclusive

How did CCCOc1ccc(C2C(=O)N(C3CCCCCC3)CC(=O)N2CCCOCC)cc1OC (centres undefined) do in these assays?
Vif-A3F inh: -1%; Vif-APOBEC3G blk: -2%

How did Cc1cccn2c(=O)c(C=C(C#N)C#N)c(N3CCN(c4cccc(Cl)c4)CC3)nc12 do in these assays?
Giardia kill: -8; Vif-A3F inh: -9%; Vif-APOBEC3G blk: 0%; SW480 rereplic: inconclusive; IL1B secr inh: -75*; MCF10A rerep: inconclusive

Results for COc1ccccc1N1CCN(C(=O)c2ccc3nc(-c4ccco4)c(-c4ccco4)nc3c2)CC1 ?
Giardia kill: 10; Vif-A3F inh: 3%; Vif-APOBEC3G blk: 0%; SW480 rereplic: inconclusive; IL1B secr inh: inconclusive; MCF10A rerep: 23µM*

What do the screens show for `O=c1oc2ccccc2cc1-c1nc2c(s1)CCCC2`?
Giardia kill: -20; Vif-A3F inh: -10%; Vif-APOBEC3G blk: 0%; SW480 rereplic: 1.2µM*; IL1B secr inh: 26; MCF10A rerep: 1.2µM*

How did COc1ccc(S(=O)(=O)NCC2CCCN(Cc3cccnc3)C2)cc1 (centres undefined) do in these assays?
Giardia kill: 18; Vif-A3F inh: 5%; Vif-APOBEC3G blk: 1%; SW480 rereplic: -15%; IL1B secr inh: 1; MCF10A rerep: 1µM*

How did Cc1ccc(-c2nnc(N3CCCCC3)c3ccccc23)cc1S(=O)(=O)N(C)C do in these assays?
Giardia kill: -7; Vif-A3F inh: 0%; Vif-APOBEC3G blk: 0%; SW480 rereplic: inconclusive; IL1B secr inh: -57*; MCF10A rerep: inconclusive

How did Cc1cc(=O)oc2cc(OCC(=O)NCCc3c[nH]c4ccc(F)cc34)ccc12 do in these assays?
Giardia kill: inconclusive; Vif-A3F inh: 3%; Vif-APOBEC3G blk: 1%; SW480 rereplic: 13µM*; IL1B secr inh: -25; MCF10A rerep: 14%

What do the screens show for `Cc1cc(C)nc(Sc2nc(Cl)nc(N(c3ccccc3)c3ccccc3)n2)n1`?
Giardia kill: -2; Vif-A3F inh: -1%; Vif-APOBEC3G blk: inconclusive; SW480 rereplic: inconclusive; IL1B secr inh: -97*; MCF10A rerep: inconclusive

Results for CCOC(=O)C1=C(c2ccccc2)N=c2sc(=Cc3cc(OC)c(OC)c(OC)c3)c(=O)n2C1c1cccs1 (centres undefined) ?
Vif-APOBEC3G blk: -11%; IL1B secr inh: inconclusive

Results for Cc1cc(NC(=O)CCS(=O)(=O)c2cc(Br)cc3c2N(C(=O)C2CC2)CC3)ccc1Br ?
Vif-A3F inh: -20%; Vif-APOBEC3G blk: 5%

What do the screens show for `Cc1ccc(-n2c3nc(=O)n(C)c(=O)c-3cc3ccccc32)cc1`?
Giardia kill: -3; Vif-A3F inh: 12%; Vif-APOBEC3G blk: 2%; SW480 rereplic: inconclusive; IL1B secr inh: 37; MCF10A rerep: 9%

How did O=C(NCCc1ccccc1)c1cc(-c2ccccc2)nc2n[nH]c(-c3ccccc3)c12 do in these assays?
Vif-A3F inh: -10%; Vif-APOBEC3G blk: -22%

How did COc1ccc(CNC(=O)c2ccc3c(c2)N(C)C(=O)C2CCCCN32)cc1OC (centres undefined) do in these assays?
Vif-A3F inh: 3%; Vif-APOBEC3G blk: 2%

Screening data deposited in PubChem BioAssay by National Center for Advancing Translational Sciences (NCATS).
